# Test results taken from PubChem BioAssay AID2284353 (EPA ToxCast).
# Results filed as inconclusive are left out. Active and inactive are the calls of the source. How the source made its calls: active means hit-call score of the fitted dose curve at least 0.9, where 1 is the maximum; inconclusive means response in the unintended direction; inactive means score below 0.9.
# Test system: Japanese medaka Peroxisome Proliferator-activated Receptor gamma (PPARg), gene 100304459
# Experiment: ATG_jmPPARg_EcoTox2: Attagene TRANS-FACTORIAL EcoTox-2 HepG2 Assay for Japanese medaka Peroxisome Proliferator-activated Receptor gamma (PPARg)
# Method: ATG_EcoTox2 is a cell-based, multiplexed assay created by modifying the existing Attagene TRANS-FACTORIAL system to include a panel of nuclear receptors from some or all the following species: human (Homo sapiens), african clawed frog (Xenopus laevis), rainbow trout (Oncorhynchus mykiss), japanese medaka (Oryzias latipes), and zebrafish (Danio rerio). The ECOTOX2-FACTORIAL format uses HepG2, a human liver cell line, with measurements taken at 24 hours after chemical dosing in a 24-well plate. ATG_jmPPARg_EcoTox2 is one of 29 assay components calculated in the ATG_EcoTox2 assay. It is designed to make measurements of mRNA induction, a form of inducible reporter, as detected with fluorescence intensity signals by Reverse transcription polymerase chain reaction (RT-PCR) and Capillary electrophoresis technology.The assay endpoint ATG_jmPPARg_EcoTox2 was analyzed in the positive analysis fitting direction relative to DMSO as the negative control and baseline of activity. Using a type of inducible reporter, measures of mRNA for gain-of-signal activity can be used to understand the reporter gene at the transcription factor-level as they relate to the gene PPARg. Furthermore, this assay endpoint can be referred to as a primary readout, because this assay has produced multiple assay endpoints where this one serves a reporter gene function. To generalize the intended target to other relatable targets, this assay endpoint is annotated to the nuclear receptor intended target family, where the subfamily is non-steroidal.
# Human liver HepG2 cells are transiently transfected with multiple reporter transcription units (MRTUs) in 6-well plates using FuGene 6 reagent (Roche; 3 ml FuGene/1 mg DNA). The MRTU constructs are regulated by a cis-regulating element (promoter). Each RTU expresses a GAL4-UAS that regulates the transcription of a nearby target reporter gene sequence. A major difference between the CIS and TRANS system is that in CIS activities of endogenous TFs are measured, whereas the TRANS assay evaluates changes in activities of exogenous, chimeric NR-Gal4 proteins. […] At the end of 24 hour incubation, total RNA was isolated using TriZol reagent (Invitrogen). The isolated RNA is then reverse-transcribed using oligo(dT) primer and Mo-MLV reverse transcriptase (Invitrogen) with DNAse I (Ambion) treatment for 30 min. The one-tenth of the produced cDNA was amplified by PCR using Taq DNA polymerase (Invitrogen) and two reporter sequence-specific primers. The PCR products were fluorescently labeled by primer extension with 6-arboxyfluorescein (6-FAM) 5'-labeled reporter sequence-specific primer (2 min at 95 C, 20 s at 68 C and 10 min at 72 C) and these products were digested with 5U of HpaI (New England Biolabs) for 2h at 37 C. The fragments were purified using Qiaquick PCR columns (Qiagen), analyzed on an ABI 3130xL genetic analyzer (Applied Biosystems) with peak positions identified by using a set of X-rhodamine (ROX)-labeled MapMarker1000 molecular weight standards (BioVentures). The raw capillary electrophoresis data was processed using Attagraph software (Attagene).
row,SMILES,AC50
1,[Cl][Sn]([c]1ccccc1)([c]1ccccc1)[c]1ccccc1,0.382 µM (active)
2,O=S(=O)(O)C(F)(F)C(F)(F)C(F)(F)C(F)(F)C(F)(F)C(F)(F)F,76.1 µM (active)
3,O=P(Oc1ccccc1)(Oc1ccccc1)Oc1ccccc1,30.6 µM (active)
4,O=C(O)C(F)(F)C(F)(F)C(F)(F)C(F)(F)C(F)(F)C(F)(F)C(F)(F)F,75 µM (active)
5,CCCCOCN(C(=O)CCl)c1c(CC)cccc1CC,4.6 µM (active)
